Screens as filed in PubChem.
D1 agonist – Allosteric Agonists of the Human D1 Dopamine Receptor: qHTS. activation, % at 2 µM. AID 504660, 2011. actives 1% (n = 360,000). D(1A) dopamine receptor (Homo sapiens), P21728. HEK293 T-REx D1 cells, calcium flux, agonist mode; also: 0% is about no effect
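Tetracycline-induced HEK293 TREx D1 cells, force-coupled to calcium signalling, were dye-loaded with a no-wash calcium kit. Compound was pin-added after a 10 s baseline. Fluorescence was read kinetically at 1 cycle/s for 180 s, with calcium rises flagged as agonism.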
D1 potentiator – Potentiators of Human D1 Dopamine Receptor: qHTS; AID 504651, 2011; actives 0.036% (n = 360,000); HEK293 TREx D1 cells, calcium flux, dopamine EC20 potentiation; D(1A) dopamine receptor (Homo sapiens), P21728; potentiation, % at 10 µM; in the data active = potentiation above about 30%; also: 0% is about no effect
TRHR enhancer – qHTS for Small Molecule Agonists and Allosteric Enhancers of Human TRH Receptor: Primary Screen for Enhancers. Thyrotropin-releasing hormone receptor (Homo sapiens), P34981. enhancement, % at 2 µM. TRHR cells, fluo-8 calcium fluorescence, EC20 TRH enhancement. actives 0.66% (n = 360,000); in the data active = enhancement above about 30%; also: 0% is about no effect
Target sequence (P34981 whole entry, looked up): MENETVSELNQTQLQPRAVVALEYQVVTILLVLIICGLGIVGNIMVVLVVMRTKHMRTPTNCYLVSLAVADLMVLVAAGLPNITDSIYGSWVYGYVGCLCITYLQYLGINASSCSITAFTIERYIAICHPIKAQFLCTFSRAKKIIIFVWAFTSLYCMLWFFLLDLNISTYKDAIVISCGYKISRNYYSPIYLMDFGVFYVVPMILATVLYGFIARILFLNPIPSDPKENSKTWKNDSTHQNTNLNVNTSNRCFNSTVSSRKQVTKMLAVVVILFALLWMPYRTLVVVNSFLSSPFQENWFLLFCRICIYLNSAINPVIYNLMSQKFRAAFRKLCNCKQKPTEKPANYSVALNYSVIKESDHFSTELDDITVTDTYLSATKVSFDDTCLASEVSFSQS
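Enhancer read-out: after compound pinning and an initial kinetic agonist-mode read, an EC20 of TRH (10 nM final) was injected and fluo-8 calcium signal (Ex 480/Em 530) followed at 1 s/cycle for 100 cycles in TRHR-expressing cells.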
D1 antagonist – Antagonist of Human D 1 Dopamine Receptor: qHTS; HEK293 TREx D1 cells, calcium flux, dopamine EC80; active compounds read low; AID 504652, 2011; D(1A) dopamine receptor (Homo sapiens), P21728; actives 3.2% (n = 360,000); activity change, negative = inhibition, % at 10 µM; in the data active = activity change below about -30%; also: % is scaled to controls: 0 for no effect and ±100 for the full control effect
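Compound effects on dopamine-evoked calcium signalling were measured in tetracycline-induced HEK293 Trex D1 cells. Dopamine at EC80 followed a 180 s compound pre-read, and fluorescence was tracked kinetically for 180 s more.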
TRHR ag – qHTS for Small Molecule Agonists and Allosteric Enhancers of Human TRH Receptor: Primary Screen for Agonists; TRHR cells, calcium flux fluo-8, FDSS agonist mode; activation, % at 2 µM; actives 0.18% (n = 360,000); also: 0% is about no effect
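Steps: seed TRHR cells overnight; add fluo-8 no-wash Ca dye, RT 30 min–1.5 h; record 10 s baseline; pin-transfer compounds; monitor fluorescence 1 cycle/s for the agonist window. Calcium increases flag candidate agonists.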
Starred values were filed as active, the others as inactive; nt = no result shown. This is a sample that favours compounds with a hit; in the whole collection about 4.7% have one here. Rule as the data show it, unless noted: active = activation above about 30%; inactive = the rest.

SMILES	D1 agonist	D1 potentiator	TRHR enhancer	D1 antagonist	TRHR ag
CC(C)Oc1cccc(C(=O)NC(=S)NCc2cccnc2)c1	0	-3	40*	-6	-2
COc1ccccc1C(=O)N/C(=C\c1cn(S(=O)(=O)N(C)C)c2ccccc12)C(=O)NCCCn1ccnc1	-1	-1	-3	20	-2
O=C(Cn1c(NCCO)nc2ccccc21)NCC1CCCO1 (stereo unspecified)	4	-1	1	-5	1
Cc1cccc(Nc2n[nH]c(C)c2[N+](=O)[O-])c1	20	-7	-7	-37*	0
CCOc1ccccc1CNC(=O)c1c(C)oc2ncnc(N3CCOCC3)c12	3	-1	-4	7	-1
Cc1ccc(Nc2nnc(-c3ccc(C)c(S(=O)(=O)N4CCN(C)CC4)c3)c3ccccc23)cc1	-2	-4	-1	-24	0
COc1ccc(/C=N/Nc2ncnc3sc(C)c(C)c23)cc1	2	-5	15	-9	1
CCOC(=O)c1ccc(NC(=O)c2ccc(OC(C)C)c(OC)c2)cc1	0	-13	-4	-32*	-1
COc1ccc(NC(=O)C2CCCN(CCCc3ccccc3)C2)cc1OCC(C)C (stereo unspecified)	90*	-6	7	-3	0
COc1cc2c(cc1OC)C(COc1ccc(C(C)C)cc1)NCC2 (stereo unspecified)	41*	-4	11	-27	3
O=C(COC(=O)COc1cccc(F)c1)NCCC1=CCCCC1	0	-4	17	-32*	1
CN(C)c1ccc(C(=O)/C=C/c2ccccc2)cc1	2	-4	-4	-6	0
COc1ccc(OC)c(C2(O)CSC(=Nc3cccnc3)N2Cc2ccco2)c1 (stereo unspecified)	2	-2	4	nt	-2
O=S(=O)(c1cccc(Cl)c1)c1nnn2c1nc(NC1CCCC1)c1sccc12	6	-8	8	-72*	0
Cn1nc(C(=O)NCCCN2CCCCC2)c2c1-c1ccccc1SC2	5	-5	-11	-30*	2
COC(=O)c1cc(F)c(S(=O)(=O)N2CCN(S(=O)(=O)c3ccc4c(c3)OCCO4)CC2)cc1F	0	2	1	-16	1
CN(C)S(=O)(=O)c1ccc(NC(=O)C2CC3C=CC2C3)cc1 (stereo unspecified)	1	-2	6	-30*	0
CCOC(=O)C1CCN(C2=NC(=O)/C(=C/c3ccc(Cl)cc3)S2)CC1	1	-4	0	-17	0
CCOC(=O)c1ccc(NC(=O)Cn2nc(C)c3ccccc3c2=O)cc1	0	40*	30*	-10	0
Cc1[nH]c2ccccc2c1/C=N/NC(=O)c1ccccc1	1	1	-11	-1	-2
O=C1NC(=S)N/C1=C\c1ccc(Oc2ccc(C(F)(F)F)cc2[N+](=O)[O-])c(Cl)c1	0	3	-1	-52*	0
O=[N+]([O-])c1ccc(P(=O)(Cc2ccccc2)c2ccccc2O)cc1 (stereo unspecified)	0	-6	4	-34*	-1
Cc1cc(N)nc(C)c1C#N	3	-4	3	2	0
CC(C)Cn1cnc2c(c(-c3ccccc3)c(-c3ccccc3)n2Cc2ccco2)c1=N	34*	-2	-9	20	1
CN(CCC1CCOCC1)C(=O)CC1C(=O)NCCN1Cc1c(F)cccc1Cl (stereo unspecified)	11	-3	-1	-52*	1
SMILES	D1 agonist	D1 potentiator	TRHR enhancer	D1 antagonist	TRHR ag
Cc1ccc(-c2noc(-c3ccccc3OCC(=O)Nc3ccccc3[N+](=O)[O-])n2)cc1	0	0	-2	12	0
COc1ccccc1N1CCN(C2CCCCC2NS(=O)(=O)c2ccc(Cl)cc2)CC1 (stereo unspecified)	1	3	-16	11	46*
Cn1c(SCC(=O)N/N=C/C=C\c2ccco2)nc2ccccc21	0	10	3	7	0
O=C(CCc1ccccc1)N1CCN(c2ccccc2F)CC1	0	2	-2	-9	0
c1ccc2[nH]c(SCc3cn4cccnc4n3)nc2c1	2	0	34*	6	0
CCC(=O)N/C=C/n1cnc2cc(C(F)(F)F)ccc21	6	-5	-9	-23	1
Cc1ccc(C)c(S(=O)(=O)N2CCN(C(=O)c3ccc(OCc4c(C)noc4C)cc3)CC2)c1	10	-1	11	-31*	0
CCOC(=O)c1ccccc1NC(=O)CSc1ccc(-c2cccs2)nn1	5	-1	-3	6	1
Cc1ccc(NC(=O)CCN2C(=O)c3ccccc3C2=O)cc1	1	-2	-8	-7	0
CCOc1ccccc1C1CC(=O)NC(SCC)=C1C#N (stereo unspecified)	0	-2	34*	-5	-2
CC(=O)c1ccc(NC(=O)C(C)OC(=O)c2cccc(-n3cnnn3)c2)cc1 (stereo unspecified)	0	-4	-8	-10	0
Cn1c2ccccc2c(=O)c2c(=O)n(C3CCCCC3)c(-c3ccco3)nc21	106*	-9	0	-3	11
Cc1ccc2c(=O)c(C(=O)c3ccc(F)cc3)cn(CC(=O)NCCc3ccccc3)c2n1	2	-4	14	6	-1
CCOC(=O)c1ccc(NC(=O)C2Cc3ccccc3CN2S(=O)(=O)c2ccc(Cl)cc2)cc1 (stereo unspecified)	4	-3	0	-18	1
Cc1ccc(-c2noc(-c3nnn(CC(=O)Nc4ccc(C)cc4Cl)c3N)n2)cc1	-2	-1	3	4	0
COc1cccc(OCc2ccc(Cl)cc2)c1C#N	2	-6	0	-51*	0
Cc1nc(N2CCCC2)ncc1C(=O)NCc1cccc(Cl)c1	0	2	-1	-2	0
C=Cc1ccc(Cn2c(C(=O)O)c(CNCc3ccccc3)c3ccc(C)cc32)cc1	2	12	-3	24	-1
O=S(=O)(NCc1ccccc1)c1ccc(S(=O)(=O)N(Cc2ccccn2)Cc2ccco2)cc1	26	-11	-2	-34*	-1
